An excerpt weighted towards active compounds, which were near 4.6% of everything screened.
HIF-2a inh – blocks HIF-2a reporter activity; 786-0 RCC cells HIF-2a reporter, luciferase luminescence, overnight; inhibition, % at 18.8 µM; 0.72% of 360,000 active; AID 624352;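 active means inhibition of the luminescence signal of 40% or more relative to plate controls, in a single-dose primary screen at 18.75 µM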
KKLEB cytotox – reduces viability of KKLEB cystic fibrosis airway cells; 0.36% of 360,000 active; KKLEB CF airway cells viability, ATPlite luminescence, overnight; stronger effect = lower value; cells stimulated with P. aeruginosa culture filtrate; activity change (cytotoxicity), % at 5 µM;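 active means corrected activity change at or below -50% at 5 µM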
Peg3 prom inh – reduces Peg3 promoter-driven luciferase expression in HeLa. HeLa PEG-Prom luciferase reporter, luminescence, overnight. inhibition, % at 20 µM. 1.7% of 360,000 active;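 active means inhibition of at least 50% at 20 µM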
ABHD5-PLIN5 inh – blocks binding of human ABHD5 to perilipin-5. Q00G26+Q8WTS1. Split G. princeps luciferase complementation, luminescence, 4 h. inhibition, % at 4 µM. 0.78% of 360,000 active;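 active means inhibition above the mean inhibition across every tested compound plus 3 SD, cut at about 22% in these data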;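 further: 0% = DMSO only wells and the 100% control is not disclosed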
Target sequence (Q00G26 whole entry, looked up): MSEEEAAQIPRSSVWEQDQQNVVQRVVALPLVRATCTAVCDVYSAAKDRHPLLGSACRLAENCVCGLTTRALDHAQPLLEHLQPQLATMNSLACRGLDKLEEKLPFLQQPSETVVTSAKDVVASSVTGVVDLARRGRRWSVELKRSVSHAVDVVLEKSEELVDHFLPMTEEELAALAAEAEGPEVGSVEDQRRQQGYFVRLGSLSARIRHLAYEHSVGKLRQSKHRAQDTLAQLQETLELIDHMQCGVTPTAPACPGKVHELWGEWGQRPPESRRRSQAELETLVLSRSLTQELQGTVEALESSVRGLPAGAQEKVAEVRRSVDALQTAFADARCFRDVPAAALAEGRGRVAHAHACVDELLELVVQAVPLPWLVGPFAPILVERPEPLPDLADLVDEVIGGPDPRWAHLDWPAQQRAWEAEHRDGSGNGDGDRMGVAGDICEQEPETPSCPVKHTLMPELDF
Target sequence (Q8WTS1 whole entry, looked up): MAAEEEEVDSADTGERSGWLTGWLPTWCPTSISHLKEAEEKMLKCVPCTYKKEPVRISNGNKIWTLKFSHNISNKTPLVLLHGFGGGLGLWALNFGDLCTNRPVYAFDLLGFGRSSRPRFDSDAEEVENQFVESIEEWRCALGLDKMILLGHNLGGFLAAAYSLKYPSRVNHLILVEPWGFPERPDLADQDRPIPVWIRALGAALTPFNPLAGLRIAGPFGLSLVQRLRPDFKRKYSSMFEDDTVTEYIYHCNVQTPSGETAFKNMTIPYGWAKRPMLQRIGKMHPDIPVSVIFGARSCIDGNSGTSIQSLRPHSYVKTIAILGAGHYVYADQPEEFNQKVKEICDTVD
CF NFkB block – blocks PAF-induced NF-kB reporter in cystic fibrosis cells. inhibition, % at 5 µM. KKLEB NF-kB-GFP reporter, GFP fluorescence overnight. 0.86% of 360,000 active;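 active means at least 50% inhibition at 5 µM, scaled per plate between neutral and stimulator controls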;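 further: PAF is a Pseudomonas aeruginosa culture filtrate used as stimulus; plate controls were PAF-stimulated DMSO wells for no effect and unstimulated DMSO wells for full effect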
Mdm2 MdmX PPI – inhibitors of human Mdm2/MdmX interaction | O15151+Q00987 | SaOS-2 split-luciferase Mdm2/MdmX complementation, luminescence | inhibition, % at 8 µM | 3% of 330,000 active | AID 485346;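 active means inhibition of at least 50% at 8 µM in the primary screen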
HIF-2a conf – HIF-2a inhibition, single concentration confirmation; 56% of 1,800 active; 786-0 RCC cells, HIF-2a luciferase reporter luminescence, overnight; shares compounds with HIF-2a inh; inhibition, % at 18.8 µM;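 active means mean inhibition across four replicates of at least 40 percent at the single tested concentration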
HIF-1a counter – counter-screen for HIF-2a inhibitors: HIF-1a inhibition in MiaPaCa-2 cells; MiaPaCa-2 HIF-1a luciferase reporter, desferoxamine, overnight; shares compounds with HIF-2a inh; 72% of 1,800 active; inhibition, % at 18.8 µM; AID 651589;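 active means mean inhibition of the reporter signal across four replicates at the single tested dose of 50% or more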
* marks the source's active call; other numbers are inactive results.

Screening CN(C)S(=O)(=O)c1ccc(NC(=O)/C=C/c2ccccc2Cl)cc1 returned HIF-2a inh -103.4, KKLEB cytotox 4.5, Peg3 prom inh -46.1, ABHD5-PLIN5 inh -2.8, CF NFkB block -36.1 and Mdm2 MdmX PPI -3.0.
Screening FC(F)(F)c1cnc(NNC(=S)Nc2ccccc2)c(Cl)c1 returned HIF-2a inh 45.3*, KKLEB cytotox 7.7, Peg3 prom inh 22.8, ABHD5-PLIN5 inh -2.0, CF NFkB block -1.5, HIF-2a conf 60.8* and HIF-1a counter 13.1.
Screening COC(=O)[C@H](C)NC(=O)Nc1ccc(S(N)(=O)=O)cc1 returned HIF-2a inh 12.6, KKLEB cytotox 2.4, Peg3 prom inh -7.7, ABHD5-PLIN5 inh -6.8, CF NFkB block 1.6 and Mdm2 MdmX PPI 5.9.
Screening CC(C)=CCOc1ccc([C@@H]2COc3c(ccc4c3C=CC(C)(C)O4)C2)c(O)c1 returned HIF-2a inh 61.1*, KKLEB cytotox -0.1, Peg3 prom inh 48.8, ABHD5-PLIN5 inh -18.7, CF NFkB block 3.5, Mdm2 MdmX PPI 47.0, HIF-2a conf -25.7 and HIF-1a counter 100.5*.
`Cc1ccc(S(=O)(=O)N2CCOCC2)cc1NC(=O)c1cc(-c2ccccn2)nc2ccccc12` gave HIF-2a inh 95.2*, KKLEB cytotox 8.6, Peg3 prom inh 90.4*, ABHD5-PLIN5 inh -5.9, CF NFkB block 2.1, Mdm2 MdmX PPI -1.5, HIF-2a conf 13.9 and HIF-1a counter 50.0.
Screening C[N+](C)(C)CCNC(=O)c1ccccc1 returned HIF-2a inh 3.5 and ABHD5-PLIN5 inh -1.9.
Cc1noc(NS(=O)(=O)c2ccc(NS(=O)(=O)c3ccc(C(C)(C)C)cc3)cc2)c1C was read as HIF-2a inh 9.8, KKLEB cytotox 9.3, Peg3 prom inh 11.2, ABHD5-PLIN5 inh -11.4 and CF NFkB block 1.1.
Screening C[C@H](O)[C@@H]1CN2CCc3c([nH]c4ccc(-c5ccc6c(c5)OCO6)cc34)[C@@H]2C[C@@H]1N(C)C(=O)NC1CCCCC1 returned HIF-2a inh 2.2, KKLEB cytotox -10.6, Peg3 prom inh -2.0, ABHD5-PLIN5 inh -8.2 and CF NFkB block 42.0.
COc1ccc(NC(=O)Nc2nnc(CC(=O)NCc3ccccc3)s2)cc1 was read as HIF-2a inh -9.0, KKLEB cytotox 1.4, Peg3 prom inh -13.4, ABHD5-PLIN5 inh 10.4, CF NFkB block -21.7 and Mdm2 MdmX PPI 27.2.
Screening CCOC(=O)c1ccc(-c2ccc(N3C(c4ccsc4)=Cc4ccc(F)cc4C3c3c[nH]c4ccc(C#N)cc34)cc2)cc1F (stereo not drawn) returned HIF-2a inh 70.9*, ABHD5-PLIN5 inh -0.1, HIF-2a conf 46.6* and HIF-1a counter 40.5.
[O-]/C(=C(\C(=S)Nc1cccc2ccccc12)[n+]1ccccc1)c1ccc2c(c1)OCCO2 was read as HIF-2a inh 69.6*, KKLEB cytotox 11.9, Peg3 prom inh 22.0, ABHD5-PLIN5 inh -5.0, CF NFkB block -5.0, Mdm2 MdmX PPI 6.1, HIF-2a conf -40.2 and HIF-1a counter 34.0.
Screening Cc1ccc(C(=O)N2CCCCC2C(=O)O)cc1S(=O)(=O)N1CCCCC1 (stereo not drawn) returned HIF-2a inh 15.6, KKLEB cytotox -22.9, Peg3 prom inh -3.5, ABHD5-PLIN5 inh -7.3, CF NFkB block 1.2 and Mdm2 MdmX PPI 12.2.
Screening OC[C@@H]1CN(CCN2CCOCC2)C[C@H](n2cnc3c(N4CCCC4)ncnc32)O1 returned HIF-2a inh 1.4, KKLEB cytotox -4.1, Peg3 prom inh 1.7, ABHD5-PLIN5 inh 2.1 and CF NFkB block 18.8.
For Cc1c(C(=O)Nc2ccc(-c3nnc4n3CCCCC4)cc2)oc2c1ccc1ccccc12 the results were HIF-2a inh 56.0*, KKLEB cytotox -9.8, Peg3 prom inh 41.9, ABHD5-PLIN5 inh 5.5, CF NFkB block -35.9, Mdm2 MdmX PPI 23.0, HIF-2a conf -50.5 and HIF-1a counter 106.1*.
For Cc1ccc(C(C)C)c(OCc2ccc(C(=O)N/N=C/c3ccc(C(=O)O)cc3)cc2)c1 the results were HIF-2a inh 67.0*, KKLEB cytotox -1.0, Peg3 prom inh -82.9, ABHD5-PLIN5 inh -5.1, CF NFkB block 7.9, Mdm2 MdmX PPI 38.6, HIF-2a conf 81.1* and HIF-1a counter -13.0.
CC(C)(C)OC(=O)N1CCC[C@H]1C(=O)OCC(=O)Nc1cc(S(C)(=O)=O)ccc1Cl was read as HIF-2a inh 6.6, KKLEB cytotox -2.7, Peg3 prom inh 12.6, ABHD5-PLIN5 inh 4.5, CF NFkB block 19.3 and Mdm2 MdmX PPI 20.9.
For C=C1[C@@H](O)[C@H](Cc2ccccc2)N(Cc2ccccc2Br)S1(=O)=O the results were HIF-2a inh 70.7*, KKLEB cytotox -93.4*, Peg3 prom inh 96.8*, ABHD5-PLIN5 inh 12.8, CF NFkB block 84.8*, HIF-2a conf 54.9* and HIF-1a counter 106.1*.
Screening O=C(Nc1ccncc1)c1ccc(Cl)c(S(=O)(=O)N2CCc3ccccc32)c1 returned HIF-2a inh 49.9*, KKLEB cytotox -30.9, Peg3 prom inh 44.8, ABHD5-PLIN5 inh -6.1, CF NFkB block 26.0, Mdm2 MdmX PPI 42.7, HIF-2a conf -7.1 and HIF-1a counter 7.7.
O=C(c1ccccc1)N1CCSc2sccc2C1=O was read as HIF-2a inh 65.3*, KKLEB cytotox -11.5, Peg3 prom inh 26.5, ABHD5-PLIN5 inh 1.1, CF NFkB block 22.3, HIF-2a conf 71.1* and HIF-1a counter -16.2.
Screening C=CCN1/C(=C2/SC(=S)N(C)C2=O)Sc2ccccc21 returned Mdm2 MdmX PPI 6.4.
For O=C(/C=C/c1ccc(S(=O)(=O)NCc2ccco2)cc1)NCc1ccccc1Cl the results were HIF-2a inh 41.9*, KKLEB cytotox -9.9, Peg3 prom inh 7.3, ABHD5-PLIN5 inh 1.5, CF NFkB block -9.1, Mdm2 MdmX PPI 35.3, HIF-2a conf -1.9 and HIF-1a counter 15.0.
Screening Cc1csc(CNc2ncnc3ccc(-c4ccccc4Cl)cc23)c1 returned HIF-2a inh -9.1, KKLEB cytotox -10.2, Peg3 prom inh -6.4, ABHD5-PLIN5 inh -7.5, CF NFkB block 10.1 and Mdm2 MdmX PPI 9.1.
`Cc1ccccc1N(C(=O)c1snc(C(N)=O)c1N)C(C(=O)NC1CCCCC1)c1ccc(O)cc1` (stereo not drawn) gave HIF-2a inh 41.9*, KKLEB cytotox 0.8, Peg3 prom inh 43.9, ABHD5-PLIN5 inh -11.1, CF NFkB block -6.9, Mdm2 MdmX PPI 22.0, HIF-2a conf 35.5 and HIF-1a counter 85.6*.
`COc1cccc(C(=O)C(C#N)=C(SC)SC)c1` gave HIF-2a inh 79.7*, KKLEB cytotox -58.3*, Peg3 prom inh 101.8*, ABHD5-PLIN5 inh 7.8, CF NFkB block 65.6*, Mdm2 MdmX PPI 34.5, HIF-2a conf 90.6* and HIF-1a counter 28.8.

Compound activity deposited in PubChem BioAssay by several laboratories.
